Experimental data from the OligoGym collection.

Each sequence was assayed against CNPPD1 (assay: pooled miR-30 sensor sort-seq; sequence = guide strand). Details: shRNA.
Further: reference of the scale not given here.

| Sequence | sensor-assay potency score (higher = more potent) |
| --- | --- |
| TAGTCTGGGTTTCGGTGCCGGA | -1.29 |
| TCTGTGTAGGTGTACCAGCCTC | -1.36 |
| ATGAGCTACGTATTTCTTCTGG | -0.315 |
| TTCGTCGTTGAAGACCTCCTCC | 0.0687 |
| TTACTGGCCACCATCATGGAGA | -0.834 |
| TCTCTCTGGAGCTTCTGGCAAA | -0.958 |
| TATTTCTTCTGGAGTCGGCGAA | -0.148 |
| TTCGACAGCAATGTCTGCCACC | -0.8 |
| TATGCCACAGCTAACAGGCAAG | -1.37 |
| TTCAATGTACACCAGAGCCAGC | -1.25 |
| TGAAAAGGGAACATTGCTGAGG | -0.362 |
| TAGAGCCTCCTTCGGATCCGGG | -1.33 |

The sequences below were run against CNTD1 in the same assay as above. Details: shRNA.

| Sequence | sensor-assay potency score (higher = more potent) |
| --- | --- |
| TTCTAGGATTTCTACAGCCTGG | -0.787 |
| TCTCTTATTATCTCTTGGCTGG | -0.35 |
| TTCATGCAGAAGATAGACCAGG | -0.656 |
| AAACTTGTTGACAAGCTGCTGT | 0.446 |
| TTTGGATGAAAGCACTTGCTGC | -0.907 |
| TAAACTTGTTGACAAGCTGCTG | -0.0466 |
| TTACCATAAACCTTTCTAGGAT | -0.637 |
| TTTTGGATGAAAGCACTTGCTG | -1.34 |
| TAGACTGCTGTCTCCCCGGAGT | -0.817 |
| TTTAGTGTGTAGATAGCCTAGA | 0.238 |
| TAAGAGAACTCAGCAATGCTTG | -0.451 |

The sequences below were run against COBRA1 in the same assay as above. Details: shRNA.

| Sequence | sensor-assay potency score (higher = more potent) |
| --- | --- |
| ATGAGCTCTACCTCCATCTTGG | -0.766 |
| TTCTTGTTCCTCTGCTTGGTGA | -1.3 |
| TTCTCTGTCTGGAACTGCTCGA | -0.254 |
| ATGAGCATCGGGAGGAACCTGG | -1.62 |
| TTGGATATGAGACTGGGGCTTT | -0.217 |
| TTGCTGTCCACGAACCGCTCTC | -0.427 |
| TGACACTCGCTCCAGCAGCTTG | -1.51 |
| AAACTTAGTGAAGCTTTCGGGA | -0.764 |
| TTCTGATCCACATTGAAAGTGT | -0.064 |
| TTTTTTCTCCGGAACCTTGGGC | 0.129 |
| TACAGCTTCACGTTCTTCCCCA | 0.123 |

What follows are sequences tested against COG2 in the same assay as above. Details: shRNA.

| Sequence | sensor-assay potency score (higher = more potent) |
| --- | --- |
| TTGAACAGCATGAAACTGTAAC | -0.748 |
| TTGTCGTCGTCGCTCATGCCAC | -1.52 |
| TTGACAAACACAGAGTATCGTG | -0.356 |
| TTCTGTGGCAATTCTCTCCAAA | -0.386 |
